ATXN2 expr inh = Primary qHTS for Inhibitors of ATXN expression; HEK-293 ATXN2-luciferase reporter, luminescence, 24 h; 0.72% of 360,000 active; AID 1745845, 2022; Potency, µM (series often up to 57 µM), without a hit: at the highest dose activity change, negative = inhibition, actives largely listed as inhibitors; further: potency means the concentration at half of the fitted maximal effect; on the % scale 0 is the no-effect control and ±100 the full control effect; nearly all actives have a fitted effect of over 55% in size
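ATXN2-luciferase reporter cells (luciferase flanked by upstream and downstream ATXN2 gene portions) were treated 24 h at 37 °C with compounds at up to 57 uM. SteadyGlo luminescence gave expression; GF-AFC fluorescence gave viability.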
IL1B secr inh = qHTS for Inhibitors of Inflammasome Signaling: IL-1-beta AlphaLISA Primary Screen; THP-1 LPS/ATP IL-1B secretion, AlphaLISA, 16 h; active compounds read low; AID 743279, 2014; activity change, % at 57.5 µM; 4.7% of 360,000 active; in the data active means activity change below about -50%; inconclusive means mostly about -30% to -49%; further: on the % scale 0 is the no-effect control and ±100 the full control effect
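Secreted IL-1B measured by AlphaLISA bead assay after 16 h compound exposure of THP-1 cells; compounds (final up to 57.5 uM) added 1 h before LPS (250 ng/mL) and ATP (1.25 mM) stimulation; lower signal means less secretion.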
ATXN viability = Viability Counterscreen for Primary qHTS for Inhibitors of ATXN expression. S2 cells (HEK-293 line with an ATXN2-luciferase reporter) viability, CellTiter-Fluor protease fluorescence, 24 h. Potency, µM (highest dose often 56.7 µM), most hits filed as cytotoxic. 0.49% of 400,000 active; further: potency means the concentration at half of the fitted maximal effect; nearly all actives have a fitted effect of over 40% in size
TGFb inhibitor = qHTS for Inhibitors of TGF-b | AID 588855, 2011 | 1.2% of 410,000 active | Potency, µM (series often up to 46.1 µM), inactives show top-dose activity, negative = inhibition, most hits filed as inhibitors | HepG2 CAGA-GFP TGF-b/SMAD3 reporter, GFP fluorescence, 18 h; TGF-beta stimulated, 500 pg/mL final; further: potency means the concentration at half of the fitted maximal effect; on the % scale 0 is the no-effect control and ±100 the full control effect; nearly all actives have a fitted effect of over 65% in size
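Inhibition was scored as loss of TGF-beta-induced (500 pg/mL final, 18 hours, 37 degrees C) GFP in HEPG2 cells carrying a CAGA-GFP reporter, in DMEM with 1% FBS. Well GFP was summed per cell; Activity was normalised to unstimulated and stimulated DMSO wells, then concentration-response fitting.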
HepG2 tox-1 = qHTS for Inhibitors of TGF-b: Cytotox Counterscreen. Potency, µM (doses to about 46.1 µM), without a hit: at the highest dose activity change, negative = cytotoxicity, hits mostly cytotoxic. 0.76% of 410,000 active. AID 588856, 2011. HepG2 CAGA-GFP viability, ATP luminescence, 18 h; further: potency means the concentration at half of the fitted maximal effect
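CellTiter-Glo luminescence gave cytotoxicity after 18 hours at 37 degrees C. The cells were HepG2 CAGA-GFP in 1% FBS DMEM, stimulated with 500 pg/mL TGF-beta after compound addition. %Activity was normalised to no-cell wells (complete cell-killing) and DMSO (no toxicity), and curves were fitted and classified.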
TGFb confirm = qHTS for Inhibitors of TGF-b: Confirmation of Cherry Picks | 63% of 1,600 active | Potency, µM (highest dose often 46.1 µM), without a hit: at the top dose activity, negative = inhibition, most hits filed as inhibitors | shares compounds with TGFb inhibitor | HepG2 CAGA-GFP TGF-b reporter, GFP fluorescence, 18 h; cells stimulated with TGF-beta, 500 pg/mL; further: potency means the concentration at half of the fitted maximal effect; on the % scale 0 is the no-effect control and ±100 the full control effect; nearly all actives have a fitted effect of over 65% in size
HepG2 tox-2 = qHTS for Inhibitors of TGF-b: Cytotox Counterscreen for Cherry Picks | 27% of 1,600 active | shares compounds with TGFb inhibitor | Potency, µM (titrated, usually from 46.1 µM), for the others: at the highest dose activity, negative = cytotoxicity, usual class: inhibitors | HepG2 CAGA-GFP viability, ATP luminescence, 18 h; cells stimulated with TGF-beta, 500 pg/mL; further: potency means the concentration at half of the fitted maximal effect; on the % scale 0 is the no-effect control and ±100 the full control effect; nearly all actives have a fitted effect of over 70% in size
TGFb CCL64 inh = qHTS for Inhibitors of TGF-b: CCL64 Cells Orthogonal Assay for Cherry Picks; 41% of 1,600 active; shares compounds with TGFb inhibitor; CCL64 CAGA-GFP reporter, TGF-b stimulated, GFP fluorescence, 18 h; Potency, µM (titrated, usually from 46.1 µM), without a hit: top-dose activity, negative = inhibition, hits mostly inhibitors; AID 720536, 2013; further: potency means the concentration at half of the fitted maximal effect; nearly all actives have a fitted effect of over 65% in size
TGFb COP inh = qHTS for Inhibitors of TGF-b: Hit Validation in HepG2 Cells using COP promoter; shares compounds with TGFb inhibitor; HepG2 COP-GFP TGF-b reporter, GFP fluorescence, 18 h; cells stimulated by added recombinant TGF-beta; Potency, µM (series often up to 46.1 µM), for the others: at the highest dose activity, negative = inhibition, usual class: inhibitors; 3% of 1,600 active; further: potency means the concentration at half of the fitted maximal effect; nearly all actives have a fitted effect of over 70% in size
* marks the source's active call; other numbers are inactive results; i = inactive; ? = inconclusive; · = no result given. Shown are actives, neighbours in structure and some others; about 5.7% of the full set was active somewhere. Unless noted, the call rests on the fitted dose curve; in most records, active means well fitted curve in the direction sought with a large enough effect; inconclusive means small, poorly fitted or top-dose-only effect, or another doubt; inactive means no such curve, though single readings can be large; an effect the other way counts as inactive or inconclusive.

SMILES | ATXN2 expr inh | IL1B secr inh | ATXN viability | TGFb inhibitor | HepG2 tox-1 | TGFb confirm | HepG2 tox-2 | TGFb CCL64 inh | TGFb COP inh
O=c1c2ccccc2nc(/C=C/c2ccc(Br)cc2)n1CCCO | -2.2% | ? | i | -23.6% | -26.3% | · | · | · | ·
CCOc1ccc(/C=N/NC(=O)c2ccc(Cn3cc([N+](=O)[O-])cn3)o2)cc1 | 32.3% | -4.2 | i | -6.2% | -12.9% | · | · | · | ·
Cn1c(SCC(=O)N2c3ccccc3Sc3ccccc32)nc2ccccc21 | -3.9% | ? | i | -8.5% | 11.7% | · | · | · | ·
COc1ccc(CNC(=S)Nc2cc(C)cc(C)c2)cc1 | -11.2% | -25.0 | i | -9.0% | -49.6% | · | · | · | ·
O=C(Nc1ccc(S(=O)(=O)NC2=NCCCCC2)cc1)c1ccc([N+](=O)[O-])s1 | ? | -57.0* | i | 7.08µM* | -104.8% | 11.6µM* | ? | 20.6µM* | 27.2%
COc1ccc(CCNC(=O)C2CCCN(c3nc4c(C)cc(C)cc4s3)C2)cc1OC (centres undefined) | · | · | · | -5.8% | -16.3% | · | · | · | ·
CC(O)(c1ccccc1)c1nc(-c2csc3ccccc23)cs1 (centres undefined) | 2.3% | -1.2 | i | ? | -29.0% | · | · | · | ·
Cc1cccc(COCC(CC(C)C)N2CCN(C(=O)c3ccc(C(C)(C)C)cc3)CCC2=O)c1 (centres undefined) | ? | -73.4* | ? | 8.91µM* | -110.7% | ? | ? | ? | ?
O=S(=O)(NCC(Nc1ccccc1)c1ccccc1)c1ccc(Cl)cc1 (centres undefined) | ? | -79.2* | ? | 10µM* | -81.7% | ? | -4.8% | -1.0% | 5.7%
CCCC(CCC)(C(=O)OCC)C(=O)OCC | -7.8% | · | i | · | · | · | · | · | ·
Cc1ccc(Cl)cc1N(C)C(=O)c1cc2c(Cl)nc3ccccc3c2s1 | 3.3% | · | i | ? | -4.2% | · | · | · | ·
O=C(Nc1cccc(-c2csc(Nc3ccc(Cl)cc3)n2)c1)c1cc([N+](=O)[O-])cc(C(F)(F)F)c1 | -14.9% | -26.9 | · | 20µM* | -21.7% | 8.2µM* | ? | 5.8µM* | 45.0%
COc1ccc(S(=O)(=O)n2nc(C)c(S(=O)(=O)N3CCC(C)CC3)c2C)cc1C | 8.6% | · | i | -13.7% | 5.8% | · | · | · | ·
O=C(c1[nH]nc2c1CCc1ccccc1-2)N1CCN(Cc2ccc3c(c2)OCO3)CC1 | -32.8% | -78.7* | i | 11.2µM* | -20.1% | 11.6µM* | ? | ? | 51.8%
O=C1C=C(N2CCN(c3ccccn3)CC2)C(=O)c2c(O)ccc(O)c21 | ? | -15.1 | ? | 7.08µM* | -92.1% | 4.61µM* | 9.2µM* | ? | -9.5%
CCOc1ccc(CCN2C(=S)N([C@@H](CC(C)C)CN3CCCC3CN3C(=S)NC[C@@H]3Cc3ccc(O)cc3)C[C@@H]2CC(C)C)cc1 (some centres undefined) | -25.9% | ? | ? | 4.47µM* | -3.8% | 11.6µM* | -16.8% | ? | 3.4%
CCC1=Nc2cc(C(=O)NCC3CCCO3)ccc2Sc2ccc(Br)cc21 (centres undefined) | · | 101.5 | ? | 11.2µM* | -15.9% | 18.4µM* | -1.5% | ? | 4.4%
COc1ccc(-c2[nH]c(-c3cc(OC)c4c(c3)OCO4)nc2-c2ccccc2)cc1 | -18.0% | -16.7 | i | ? | 3.8% | 13µM* | ? | ? | 35.6%
CC(C)(C)c1ccc(C(=O)CC(=O)c2cc(Cl)ccc2O)cc1 | -38.4% | 68.9 | i | 5.62µM* | -15.9% | ? | ? | 9.2µM* | 58.8%
CCc1nc(OCc2ccco2)c2sc3nc4c(cc3c2n1)COC(C)(C)C4 | 38.9% | 3.7 | i | ? | -11.4% | ? | -16.0% | -1.2% | 18.7%
CSc1ncc(Cl)c(C(=O)Nc2ccc(S(=O)(=O)N3CCC(C)CC3)cc2)n1 | -27.2% | · | ? | ? | -26.6% | · | · | · | ·
CCN(CC)S(=O)(=O)c1cccc(NC(=O)Nc2cccc(C(F)(F)F)c2)c1 | 22.4µM* | -93.5* | ? | 7.94µM* | 11.2µM* | 10.3µM* | ? | 8.2µM* | 87.1%
O=S1(=O)CCO[C@H]2CCCC[C@@H]2N1Cc1ccc(Cl)cc1 | · | · | · | -23.7% | -20.1% | · | · | · | ·
C/C(=N\NC(=O)COc1ccccc1-c1ccccc1)c1ccccn1 | ? | -7.0 | · | 11.2µM* | -17.6% | 9.2µM* | ? | ? | -7.9%
CC[C@@H](C)[C@@H]1CN([C@@H](C)CN2CCC[C@H]2CN2C(N)=NC[C@H]2CC(C)C)C(=N)N1CCc1ccc(Cl)c(Cl)c1 | 14.2% | ? | i | ? | -26.4% | · | · | · | ·
O=C(c1ccc(CSc2nc3ccncc3[nH]2)cc1)N1CCN(c2cccc(Cl)c2)CC1 | ? | ? | ? | 7.94µM* | -44.6% | 16.4µM* | ? | ? | 11.9%
CCOc1ccc(CCN2C(=S)N([C@@H](CC(C)C)CN3CCC[C@@H]3CN3C(=S)NC[C@@H]3CC(C)C)C[C@@H]2Cc2ccc(O)cc2)cc1 | ? | · | 12.6µM* | 6.31µM* | -43.6% | ? | ? | 18.4µM* | 68.1%
